Among all 390,000 compounds or so, about 17,000 (4.4%) were called active. Another 8% or so got no clear call; they are omitted. The call rests on the fitted dose curve; in most records, active means well fitted inhibition curve with a large enough effect; inconclusive means small, poorly fitted or top-dose-only effect; inactive means no such curve, though single readings can be large or run the other way. The list comes from a sample in which actives are over-represented; it also holds similar structures and randomly drawn compounds. A call without a number means that no potency is given here.
Potency means the concentration at half of the fitted maximal effect.

Chain of Lysine-specific demethylase 4A (Homo sapiens) (O75164 whole entry, looked up, the tested form may be a part): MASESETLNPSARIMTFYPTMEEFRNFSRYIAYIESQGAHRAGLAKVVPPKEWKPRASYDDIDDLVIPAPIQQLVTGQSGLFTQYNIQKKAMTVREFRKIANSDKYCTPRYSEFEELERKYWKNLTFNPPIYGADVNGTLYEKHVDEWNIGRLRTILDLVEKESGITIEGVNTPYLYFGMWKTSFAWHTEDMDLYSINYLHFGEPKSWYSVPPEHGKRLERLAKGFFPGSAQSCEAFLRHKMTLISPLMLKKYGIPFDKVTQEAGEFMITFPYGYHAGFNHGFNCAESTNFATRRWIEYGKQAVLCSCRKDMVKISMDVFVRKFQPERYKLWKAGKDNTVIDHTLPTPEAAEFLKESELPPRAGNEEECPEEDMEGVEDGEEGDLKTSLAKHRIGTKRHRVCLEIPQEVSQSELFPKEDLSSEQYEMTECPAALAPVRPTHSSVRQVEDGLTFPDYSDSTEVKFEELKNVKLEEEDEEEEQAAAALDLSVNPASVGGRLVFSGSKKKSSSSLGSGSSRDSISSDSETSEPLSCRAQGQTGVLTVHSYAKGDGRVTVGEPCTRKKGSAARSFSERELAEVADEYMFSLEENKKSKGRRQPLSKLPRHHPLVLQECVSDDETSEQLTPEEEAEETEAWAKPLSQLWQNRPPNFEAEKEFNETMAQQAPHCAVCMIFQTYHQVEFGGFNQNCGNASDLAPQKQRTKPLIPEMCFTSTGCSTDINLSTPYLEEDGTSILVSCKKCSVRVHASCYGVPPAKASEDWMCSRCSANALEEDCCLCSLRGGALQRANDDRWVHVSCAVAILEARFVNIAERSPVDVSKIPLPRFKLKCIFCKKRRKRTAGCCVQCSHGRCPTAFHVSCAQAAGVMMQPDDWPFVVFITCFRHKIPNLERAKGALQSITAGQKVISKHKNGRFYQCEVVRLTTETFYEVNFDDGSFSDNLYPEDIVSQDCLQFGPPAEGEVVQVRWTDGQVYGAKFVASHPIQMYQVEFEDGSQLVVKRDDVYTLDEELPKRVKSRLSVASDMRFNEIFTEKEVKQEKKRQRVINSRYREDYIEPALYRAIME

The target in this experiment is Lysine-specific demethylase 4A (Homo sapiens) (UniProt O75164). The experiment is described as follows: qHTS Assay for Inhibitors of JMJD2A-Tudor Domain. Further: nearly all actives have a fitted effect of over 50% in size. To be noted: AlphaScreen JMJD2A-Tudor / H3K4me3 peptide binding; series mostly up to 114 µM. The source says:
JMJD2A is a jumonji-domain-containing lysine demethylase that uses Fe(II) together with 2-OG to effect oxidative demethylation of histones. Methylation is one of many […] modification that affect epigenetic transcription. […] It is proposed that the functions of JmjD2A binding to the histones, is to maintain marks after they are installed and to spread the modifications by […], establishing a self-propagating cycle for rapid methylation over a large area of chromatin. […] Thus, small molecule targeting of the JMJD2A-tudor domain interaction with its target methylhistone mark is expected to enable sophisticated experiments probing the fine regulatory pathways leading to selective demethylation of a given methyllysine locus based on the methylation state of adjacent histone marks. A quantitative high throughput AlphaScreen has been developed to identify small molecule inhibitors based on a protocol published by NCGC and SGC [4].
Although AlphaScreen has significant advantages with its utility in a variety of epigenetic target assays, the primary screening data provided in this deposition should be used with caution due to the prevalence of screening artifacts. The top compound concentration tested was high (>100uM) in this assay, which increases number of actives and potential artifacts. An AlphaScreen counterscreen is highly recommended to be run against any putative actives to eliminate non-specific artifacts. Alternatively, one can use other AlphaScreen assays in PubChem to filter out promiscuous hits.
[1] Lee, J. et al. Distinct binding modes specify the recognition of methylated histone H3K4 and H4K20 by JMJD2A-tudor. Nat Struct Mol Biol. 15(1); 109-11. 2008. PMID: 18084306
[2] Yasgar, et al. Compound Management for Quantitative High-Throughput Screening. JALA. 2008 Apr;13(2):79-89. PMID: 18496600
[3] Inglese, et al. Quantitative high-throughput screening: a titration-based approach that efficiently identifies biological activities in large chemical libraries. Proc Natl Acad Sci. 1;103(31):11473-8. 2006. PMID: 16864780
[4] Quinn et al. A homogeneous method for investigation of methyl-dependent protein-protein interactions in epigenetics. Nucleic Acids Res., 38(2):e11. 2010. PMID: […]
[5] Baell,Holloway. New substructure filters for removal of pan assay interference compounds (PAINS) from screening libraries and for their exclusion in bioassays. J Med Chem. 53(7):2719-40. 2010. PMID: 20131845
NIH Molecular Libraries Probe Production Network [MLPCN]
NIH Chemical Genomics Center [NCGC]
Structural Genomics Consortium (SGC)
To each well of a 1,536w plate, 2ul of JMJD2A-Tudor (final 100nM) and 1ul biotinylated histone peptide methylated at Lys4 [b-H3(1-18)K4me3] (final 50nM) were added in 1x PBS buffer, pH 7.4, containing 0.01% Tween-20, using a nanoliter dispenser. Formation of a protein-peptide complex proceeded at room temperature for 30 min. A Kalypsys pin-tool transferred 23nl of library compound solution in DMSO to each well. Following a 30 min incubation of the protein-peptide complex with compounds at room temperature, a mixture of 40 µg/mL each streptavidin-coated donor and nickel chelate acceptor AlphaScreen beads (final 10 µg/mL) was added in a 1ul dispense for a final volume of 4ul, followed by a brief centrifugation (1000 rpm, 1 min). Plates were incubated protected from the light for 20 min at room temperature. Microplates were then read on an EnVision multilabel plate reader using the 1,536 plate HTS AlphaScreen aperture (excitation time 80 ms, measurement time 240 ms).
With `COC(=O)C1=C(c2cc3ccccc3s2)C[C@@H]2CC[C@H]1N2C(=O)NCc1cccc2ccccc12`, the Potency entry is “inactive”. On to `CN(C)c1ccc(/C=C2\CC3C4CC=C5CC(O)CCC5(C)C4CCC3(C)C2=O)cc1` (stereo not given), for which the Potency result was “inactive”. Consider `C[C@]12CCC3C(CC[C@H]4[C@H](O)[C@H](O)CC[C@]34C)C1CCC2=O` (stereo not given in full), for which the Potency entry is “inactive”. Turning to `COc1cc([C@@H]2c3cc4c(cc3[C@H](OC(C)=O)[C@H]3COC(=O)[C@H]23)OCO4)cc(OC)c1OC`, the Potency result was “inactive”. As to `CCc1nnc(NS(=O)(=O)c2ccc(N=Cc3c(O)n(-c4ccccc4)c(=O)[nH]c3=O)cc2)s1`, the Potency entry is “inactive”. With `Cc1nnc(NC(=O)c2cccn(Cc3cccc(F)c3)c2=O)s1`, the Potency result is “inactive”. In the case of `CCOCCc1c(O)[nH]c(=S)[nH]c1=O`, the Potency was 79.4 µM (active). For `Cc1cc(=O)oc2c(C)c(OCC(=O)N3CCN(Cc4ccc5c(c4)OCO5)CC3)ccc12` the value was “inactive”; for `CCOc1ccc(CN(CCCl)CCCl)cc1C(=O)OC`, 25.1 µM (active); for `O=c1[nH]c(=S)n(C2CC2)c(O)c1/C=N/N1CCOCC1`, “inactive”. On to `COC(=O)C1=C(c2c(C)noc2C)C[C@@H]2CC[C@H]1N2C(=O)NCc1ccc2c(c1)OCO2`, for which the Potency entry is “inactive”. For `CCOC(=O)CC(SP1(=S)OCC2(CCCCO2)C(C2CCCCO2)O1)C(=O)OCC` (stereo not given) the value was “inactive”; for `COC(=O)C1=C(c2ccc(Cl)c(C(F)(F)F)c2)C[C@@H]2CC[C@H]1N2C(=O)NC(C)C`, “inactive”. On to `CC=C(C)C(=O)OC1CCN2CC=C(COC(=O)C(O)(C(C)OC)C(C)(C)O)C12` (stereo not given), for which the Potency entry was “inactive”. For `COc1ccc(N=Cc2c(O)n(C)c(=O)[nH]c2=O)cc1` the value was “inactive”; for `C[C@]12CCCCC1=CC(=O)C1C2CC[C@@]2(C)C1C[C@@H](F)[C@@H]2O` (stereo not given in full), “inactive”; for `C=C(C)C1(CCCC)C(=O)NC(=S)NC1=O`, “inactive”. Turning to `CC(=O)c1c(O)n(C2CCCCCC2)c(=O)[nH]c1=O`, the Potency entry is “inactive”. As for `CC12CCC3C(CCC4CC(=O)CCC43C)C1CC(=NO)C2=O` (stereo not given), the Potency result is “inactive”. With `COc1ccc(N2C(=O)/C(=C/c3ccco3)C(=O)NC2=S)cc1` the figure was 10 µM (active); with `CN(C)/C=C(\C=[N+](C)C)c1[nH]ncc1[N+](=O)[O-]`, “inactive”. With `O=C(O)COc1ccccc1/C=C1\C(=O)NC(=O)N(CCC2=CCCCC2)C1=O` the entry was “inactive”; with `Cc1cc(/C=C2/C(=O)NC(=O)N(Cc3ccco3)C2=O)c(C)n1-c1ccc(C(=O)O)cc1`, “inactive”. For `COCc1cc(OC(=O)N(C)C)nc(-c2ccc(C)c(Cl)c2)n1` the value was “inactive”; for `COC(=O)N(c1ccc(OC)cc1)P1(=S)OCCC(C)O1` (stereo not given), 79.4 µM (active).

For `CC(C)N(CC#CCC1(O)c2ccccc2-c2ccccc21)C(C)C`, the Potency entry was “inactive”. For `Oc1ccc2c3c1OC1[C@H](O)CC[C@@]4(O)[C@@H](C2)N(CC2CC2)CC[C@]314` (stereo not given in full) the value was “inactive”; for `COc1ccc(Br)cc1CNCCc1cccc(Cl)c1`, 22.4 µM (active). With `O=c1c2ccccc2nc(-c2ccc(Cl)cc2Cl)n1-c1ccncc1` the entry was “inactive”. With `CCCCCCCCCCCCn1ccc(=N)cc1` the entry was “inactive”; with `COC1C(O)C(C)OC(OC2CCC3(C=O)C(CCC4C3CCC3(C)C(C5=CC(=O)OC5)CCC43O)C2)C1O` (stereo not given), “inactive”; with `CC1CCCCN1Cc1cccnc1` (stereo not given), 8.91 µM (active).

Regarding `COc1ccccc1OC(=O)c1ccc(C)c(S(=O)(=O)N2CCOCC2)c1`, the Potency result was “inactive”. For `CO[C@H]1[C@@H](O)[C@@H](C)O[C@H](O[C@H]2[C@H](Oc3cccc4c(O)c5c(=O)oc6ccc(C)c7c(=O)oc(c34)c5c67)O[C@H](C)[C@H](O)[C@@H]2O)[C@@H]1O` the value was “inactive”; for `CC1C(=O)OC2CCN3CC=C(COC(=O)C(C)(O)C1(C)O)C23` (stereo not given), “inactive”. For `c1cc2c(cc1C1OCC3C(c4ccc5c(c4)OCO5)OCC13)OCO2` (stereo not given) the value was “inactive”; for `c1ccc(CCNC2CCCCCC2)cc1`, 70.8 µM (active). Take `COC(=O)[C@@H]1C(OC(=O)c2ccccc2)CC2CCC1N2C` (stereo not given in full): the Potency result is “inactive”. With `CCC(=O)OC(Cc1ccccc1)(c1ccccc1)C(C)CN(C)C` (stereo not given) the entry was “inactive”. For `COc1ccccc1N=C1SCCCN1C` the value was 56.2 µM (active). For `CCOC(=O)C1(c2ccccc2)CCN(CC(O)c2ccc(NC(C)=O)cc2)CC1` (stereo not given) the value was “inactive”. For `O=C1NC(=O)N(Cc2ccco2)C(=O)/C1=C\c1ccc(-c2ccc(F)cc2)o1`, the Potency result is “inactive”. With `COc1cccc(N2C(=O)NC(=O)/C(=C\c3cn(C)c4ccccc34)C2=O)c1` the entry was “inactive”. For `Cc1cc(-c2n[nH]c(=S)n2-c2ccc(C)c(C)c2)no1` the value was 3.16 µM (active); for `CC(CC(C#N)(c1ccccc1)c1ccccc1)N1CCCCC1` (stereo not given), “inactive”; for `CCN(CC)CCOC(=O)c1cc2cc(COC)ccc2o1`, 56.2 µM (active). For the compound `O=C1NC(=O)N(c2ccccc2)C(=O)/C1=C/c1ccc([N+](=O)[O-])s1`, the Potency is 56.2 µM (active). For `CSc1ccc(C(=O)C2CCCN(Cc3ccn[nH]3)C2)cc1` (stereo not given) the value was “inactive”. With `CCOC(=O)C1(Cc2ccc(Cl)cc2)CCN(C(C)CCn2cccn2)CC1` (stereo not given) the entry was “inactive”; with `CCOc1ccc(-c2cc(C)[n+](CCN(CC)CC)c(-c3ccc(OCC)cc3)c2)cc1`, “inactive”.

The values above are taken from PubChem BioAssay AID504339 (National Center for Advancing Translational Sciences (NCATS), 2011).
